# Laboratory results: PubChem BioAssay (NCATS)
# Inconclusive results are not listed. A number with no mark means an inactive call. Activity calls are given as the source filed them. Calls come from the whole dose curve; as a rule, active = well fitted inhibition curve with a large enough effect; inconclusive = small, poorly fitted or top-dose-only effect; inactive = flat fitted curve, though single readings scatter. Where a SMILES comes first, the peptide text is derived from it. The star is where a group is joined. PhAc = O=C(Cc1ccccc1)*
# Assay: Primary qHTS for inhibitors of nuclear receptor binding SET domain protein 2 (NSD2) in an isogenic RCH-ACV NSD2 p.E1099K mutant (9B) (AID 1645876); note: nearly all actives have a fitted effect of over 70% in size
# Conditions: RCH-ACV (leukaemia line) NSD2 E1099K (9B) viability, CellTiter-Glo, 72 h; series mostly up to 44.9 µM; activity change, negative = viability loss: at the top concentration
# % is set by controls: 0 for no effect and ±100 for the full control effect.
SMILES,outcome,"activity change, negative = viability loss"
Cc1occc(=O)c1O[C@@H]1O[C@H](CO)[C@@H](O)[C@H](O)[C@H]1O,inactive,
CC(C)[C@@H](C(=O)O)N1Cc2c(cc(O)c3c2O[C@]2(C3)[C@H](C)CCC3C(C)(C)[C@H](O)[C@H](O)C[C@@]32C)C1=O (stereo not given in full),,1.04% [at 17.3 µM]
CC(=O)O[C@@H]1[C@@H](O)[C@H](C)O[C@@H](O[C@H]2[C@@H]3C=CO[C@@H](O[C@@H]4O[C@H](CO)[C@@H](O)[C@H](O)[C@H]4OC(C)=O)[C@@H]3[C@@]3(CO)O[C@@H]23)[C@@H]1OC(=O)/C=C/c1ccc(O)cc1,inactive [at 17.3 µM],
NC(=O)[C@H](Cc1ccccc1)NC(=O)[C@H](CCCN=C(N)N)NC(=O)C12CC3CC(CC(C3)C1)C2,,-0.15% [at 9.23 µM]
CC1(CO)CCCC2(C)C1C(OC(=O)c1ccccc1)CC1C(=O)OCC12O (stereo not given),,1.85%
COC(=O)C1=CO[C@@H](O[C@@H]2O[C@H](CO)[C@@H](O)[C@H](O)[C@H]2O)C2C1CC(O)C2C (stereo not given in full),,4.65%
COc1ccc([C@H]2OC[C@H]3[C@@H]2CO[C@@H]3c2ccc(O[C@@H]3O[C@H](CO)C(O)[C@H](O)[C@H]3O)c(OC)c2)cc1OC (stereo not given in full),,-15.6% [at 17.3 µM]
CC(=O)/C=C/C1(O)C(C)CC(O[C@@H]2O[C@H](CO)[C@@H](O)[C@H](O)[C@H]2O)CC1(C)C (stereo not given in full),inactive [at 17.3 µM],
CC(=O)OC1C(O)C(C)(O)C(/C=C/C(=O)O)C2(C)CCCC(C)(C)C12 (stereo not given),,-11%
CC(C)=CCC[C@](C)(O[C@@H]1O[C@H](CO[C@@H]2O[C@@H](CO)[C@H](O)[C@H]2O)[C@@H](O)[C@H](O)[C@H]1O)[C@H]1CC[C@]2(C)[C@@H]1[C@H](O)C[C@@H]1[C@@]3(C)CC[C@H](O[C@@H]4O[C@H](CO)[C@@H](O)[C@H](O)[C@H]4O[C@@H]4O[C@H](CO)[C@@H](O)[C@H](O)[C@H]4O)C(C)(C)[C@@H]3CC[C@]12C,inactive [at 17.3 µM],
NC(=O)[C@@H]1CC[C@H](c2ccc(OCc3ccccc3F)cc2)N1,,-10.8%
CC(C)(O)C1CC=C(C(=O)OC[C@H]2O[C@@H](Oc3cc(C(=O)O)cc(O)c3O)[C@H](O)[C@@H](O)[C@@H]2O)CC1 (stereo not given in full),,2.85% [at 17.3 µM]
C[C@]12CC/C(=N\OCC(=O)O)C=C1CC[C@@H]1[C@@H]2[C@@H](O)C[C@@]2(C)[C@H]1CC[C@]2(O)C(=O)CO,,-27.4%
CC/C=C\CC1C(CC(=O)O)CCC1OC1OC(CO)C(O)C(O)C1O (stereo not given),inactive,
CC1=C2CC(=O)C(C)CC/C=C(\C)CC2(O)OC1=O (stereo not given),,3.26%
O=C(O)c1ccnc2cc(C(OCC3CCC(F)(F)CC3)c3ccccc3Cl)[nH]c12 (stereo not given),inactive,
C/C=C(\C)C(=O)OC[C@H]1O[C@@H](O[C@H]2[C@@H](O[C@H]3O[C@H](COC(=O)/C(C)=C/C)[C@@H](O)[C@H](O)[C@H]3O[C@@H]3O[C@H](CO)[C@@H](O)[C@H](OC(=O)/C(C)=C/C)[C@H]3O)O[C@H](COC(=O)/C(C)=C/C)[C@@H](O)[C@@H]2O)[C@H](O)[C@@H](O)[C@@H]1O,,-4.56% [at 9.23 µM]
COc1cc(C(=O)OC[C@H]2O[C@@H](OC(C)(C)C(=O)O)[C@H](O)[C@@H](O)[C@@H]2O)cc(OC)c1O,,-2.75% [at 17.3 µM]
COC(O)(CC(C)C)C1Oc2cc(C)[nH]c(=O)c2O1 (stereo not given),inactive,
CC(C)=C1CC2[C@](C)(CC[C@@H](OC(=O)C3(C)OC3C)[C@@]2(C)O)CC1=O (stereo not given in full),inactive,
CCOC(=O)CNC(=O)[C@@H]1CCCN1C(=O)Cc1ccccc1 (PhAc-Pro-Gly-OEt),,2.2%
O=C(/C=C/c1ccc(O)c(O)c1)OC[C@H]1O[C@@H](OC2CCCCC2O)[C@H](O)[C@@H](O)[C@@H]1O (stereo not given in full),inactive [at 17.3 µM],
C#CCCCn1cc(-c2cccc3c2N[C@@H](C)CC(=O)N3)cn1,,-25.1%
C/C=C(\C)C(=O)OC[C@H]1O[C@@H](O[C@H]2[C@@H](O[C@H]3O[C@H](CO)[C@@H](O)[C@H](O)[C@H]3O[C@@H]3O[C@H](CO)[C@@H](O)[C@H](O)[C@H]3O)O[C@H](COC(=O)/C(C)=C/C)[C@@H](O)[C@@H]2O)[C@H](O)[C@@H](O)[C@@H]1O,,-10.2% [at 9.23 µM]
C[C@@H]1O[C@@H](O[C@H]2[C@@H]3C=CO[C@@H](O[C@@H]4O[C@H](CO)[C@@H](O)[C@H](O)[C@H]4O)[C@@H]3[C@@]3(CO)O[C@@H]23)[C@H](O)[C@H](OC(=O)/C=C/c2ccc(O)c(O)c2)[C@H]1O,,-9.08% [at 17.3 µM]
